From PubChem BioAssay AID1851 (National Center for Advancing Translational Sciences (NCATS), 2009)
Where “and” joins values, the source holds several entries; their conditions need not be identical. Equal values may be shown once. The whole screen tested about 16,000 compounds, of which about 5,100 (32%) were called active. Not shown: some 25% with an inconclusive outcome. The call rests on the fitted dose curve; in most records, active means well fitted curve in the direction sought with a large enough effect; inconclusive means small, poorly fitted or top-dose-only effect, or effect the other way; inactive means no such curve, though single readings can be large or run the other way. This is one part of the list.

target: Cytochrome P450 3A4 (Homo sapiens) (UniProt P08684); assay: Cytochrome panel assay with activity outcomes; settings: recombinant CYP, pro-luciferin dealkylation, luminescence, p450-cyp3a4; series mostly up to 57.1 µM; activity, negative = inhibition: at the top concentration
On the % scale 0 is the no-effect control and ±100 the full control effect.

Chain of Cytochrome P450 3A4 (Homo sapiens) (P08684 whole entry, looked up): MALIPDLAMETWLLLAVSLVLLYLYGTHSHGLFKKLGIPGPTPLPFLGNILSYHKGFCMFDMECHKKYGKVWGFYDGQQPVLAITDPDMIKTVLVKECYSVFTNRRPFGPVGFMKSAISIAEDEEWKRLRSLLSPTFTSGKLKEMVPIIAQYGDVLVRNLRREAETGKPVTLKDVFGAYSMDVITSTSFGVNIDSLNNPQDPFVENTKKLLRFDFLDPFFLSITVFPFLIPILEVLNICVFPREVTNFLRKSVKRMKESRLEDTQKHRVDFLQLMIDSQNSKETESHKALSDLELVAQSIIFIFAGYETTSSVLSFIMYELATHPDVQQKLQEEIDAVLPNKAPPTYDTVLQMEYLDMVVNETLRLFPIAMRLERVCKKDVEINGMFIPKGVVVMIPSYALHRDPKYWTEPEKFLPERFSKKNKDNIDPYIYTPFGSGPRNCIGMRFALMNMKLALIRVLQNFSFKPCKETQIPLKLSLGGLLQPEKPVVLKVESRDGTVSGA

Row | SMILES | activity, negative = inhibition | AC50
1 | CN(Cc1cc(C(C)(C)C)cc(Br)c1O)Cc1cc(C(C)(C)C)cc(Br)c1O | -11.7% [at 11.4 µM] (inactive) | –
2 | CCn1cc(C(=O)O)c(=O)c2cc(F)c(N3CCNCC3)nc21 | -15.4% [at 25.6 µM] (inactive) | –
3 | CCNc1ncc2nc(-c3cccs3)c(=O)n(CCC#N)c2n1 | – | 6.31 µM (active)
4 | Cc1cc(Br)cc(C)c1OCCCCN(C)C | 17% (inactive) | –
5 | COc1ccc(-c2nc3cnc(N4CCN(C)CC4)nc3n(C3CC3)c2=O)cc1 | 4.85% (inactive) | –
6 | CSc1nc(C)c2c(n1)N(c1ccc(C(C)C)cc1)CC2 | -16.2% (inactive) | –
7 | O=S(=O)(c1ccc(Cl)s1)N1CCc2ccccc2C1 | 17.9% (inactive) | –
8 | Cn1c2c(c(=O)n(C)c1=O)CN(CCN1CCNCC1)CN2 | – | inactive
9 | COc1ccc2cc3cc(C(=O)NCCCN4CCOCC4)oc3nc2c1 | – | 10 µM (active)
10 | COCCn1c(=O)c(-c2cc(F)cc(F)c2)nc2cnc(Oc3cccc(Cl)c3)nc21 | – | 10 µM (active)
11 | Cc1cccc(N(CC(=O)NC2CCCC2)C(=O)c2cc3cc4cccc(C)c4nc3s2)c1C | – | 4.47 µM (active)
12 | O=C(NCCNC[C@@H](O)COc1ccc(O)cc1)N1CCOCC1 | – | inactive
13 | N#CCCn1c(=O)c(-c2cc(F)cc(F)c2)nc2cnc(Nc3ccccc3)nc21 | -28.1% (inactive) | –
14 | COCCCNC(=O)c1c(NC(=O)c2cccs2)sc2c1CCCC2 | – | 15.8 µM (active)
15 | CC(C)Nc1cc(C(F)(F)F)nc(-c2ccccn2)n1 | -7.62% (inactive) | –
16 | N#Cc1cccc(-c2cc(NCc3ccccc3)ncn2)c1 | -12.5% (inactive) | –
17 | COc1ccc(CNc2ccnc(-c3ccccc3C(F)(F)F)n2)c(OC)c1 | – | 3.16 µM (active)
18 | Cc1cc(-c2n[nH]c(=S)o2)c(C)n1-c1ccccc1 | -29.5% (inactive) | –
19 | CCNC(=S)N1CC(C)OC(C)C1 (configuration not stated) | 1.05% (inactive) | –
20 | O=S(=O)(Nc1ccc(Cc2ccncc2)cc1)c1cccs1 | – | 0.355 µM (active)
21 | Cc1cccc(CNc2nc(-c3ccc4c(c3)OCO4)nc3ccccc23)c1 | – | 0.398 µM (active)
22 | COc1ccc(O[C@H]2C=C[C@@H](c3ccccc3)O[C@H]2CO/N=C2/[C@H]3O[C@@H]3[C@@H](O)[C@H]3[C@H]2CCn2c(=O)n(-c4ccccc4)c(=O)n23)cc1 | – | 3.16 µM (active)
23 | CN(C)c1ncnc2c1ncn2CCn1cnc2c(N(C)C)ncnc21 | 8.51% [at 11.4 µM] (inactive) | –
24 | Cc1cc(OCCn2cc(/C(N)=N/O)c3ccccc32)ccc1Cl | – | 11.2 µM (active)
25 | Nc1ccc(S(=O)(=O)NCCS(=O)(=O)O)cc1 | -0.993% [at 11.4 µM] (inactive) | –

Row | SMILES | activity, negative = inhibition | AC50
26 | CN(Cc1ccccc1)C(=O)CC(c1ccccc1)c1cc(Cl)ccc1O (configuration not stated) | – | 14.1 µM (active)
27 | COc1cnc(-c2ccccc2)nc1Oc1cccc(C)c1 | -66.9% (inactive) | –
28 | COCCNC(=O)COc1ccc(Oc2ccccc2)cc1 | -13.2% (inactive) | –
29 | CN(Cc1ccco1)c1ccnc(-c2cccc(NS(C)(=O)=O)c2)n1 | – | 6.31 µM (active)
30 | O=C(O)CSc1nc2ccccc2[nH]1 | 2.87% [at 11.4 µM] (inactive) | –
31 | COc1ccc(/C=C2\N=C(c3c(-c4ccccc4)noc3C)OC2=O)cc1OC | -39.1% (inactive) | –
32 | N#Cc1cccc(NC(=O)N2CC[C@@]3(CCCN(C(=O)c4ccncc4)C3)C2)c1 | – | 15.8 µM (active)
33 | CC1=NN(c2ccccc2)C(=O)C1C(=O)c1ccc(Cl)cc1 (configuration not stated) | -25.5% (inactive) | –
34 | COc1ccccc1CN(Cc1cc2cc(C)cc(C)c2[nH]c1=O)Cc1nnnn1CC1CCCO1 (configuration not stated) | – | 10 µM (active)
35 | COc1ccc2[nH]cc(CCNc3nc(-c4ccc(C(=O)N(C)C)cc4)nc4ccccc34)c2c1 | – | 2.51 µM (active)
36 | Cc1csc(NC(=O)Cc2c[nH]c3ccccc23)n1 | – | 35.5 µM (active)
37 | O=C(N/N=C1/C[C@@H](O)[C@@H](O)[C@@H]2[C@@H]3C(=O)N(Cc4ccc5c(c4)OCO5)C(=O)[C@H]3CC[C@@H]12)OCc1ccccc1 | – | 1.26 µM (active)
38 | O=C(NCCc1c[nH]c2ccccc12)[C@H]1C[C@@H]1[C@H](NP(=O)(c1ccccc1)c1ccccc1)c1ccccc1 | – | 1.58 µM (active)
39 | CC1CCCC(C)N1CC(O)COCC1COc2ccccc2O1 (configuration not stated) | 7.88% (inactive) | –
40 | CO[C@@H](C(C)C)[C@@H](C)[C@@H]1OC(=O)C[C@@H]1O | -9.77% [at 11.4 µM] (inactive) | –
41 | N#CCSc1nc2ccc(N3CCCCC3)cc2c(=O)n1Cc1ccccc1 | – | 7.08 µM (active)
42 | COc1ccc2oc(-c3ccc(C)c(NC(=O)c4ccc(N5CCOCC5)c([N+](=O)[O-])c4)c3)nc2c1 | – | 6.31 µM (active)
43 | Cc1cccc(CSCCNC(=O)c2ccc(N(C)S(=O)(=O)c3ccccc3)cc2)c1 | – | 3.98 µM (active)
44 | Nc1nnc(SCCOc2cccc(Br)c2)s1 | – | 12.6 µM (active)
45 | Nc1nc(-c2cccc([N+](=O)[O-])c2)cc(-c2cc(-c3cccc([N+](=O)[O-])c3)nc(N)n2)n1 | -1.01% [at 11.4 µM] (inactive) | –
46 | COc1ccccc1CNc1ccnc(-c2ccccc2C(F)(F)F)n1 | – | 12.6 µM (active)
47 | O=c1ccnc(SCc2ccc(Cl)cc2)[nH]1 | -11.7% [at 11.4 µM] (inactive) | –
48 | CCCNC(=O)OC[C@@H]1O[C@H](CCO/N=C(\C)CCN2CCc3nc(-c4ccccc4)c(-c4ccccc4)cc3C2)C=C[C@@H]1Oc1ccc(OC)cc1 | – | 3.16 µM (active)
49 | CN1CCN(CCC=C2c3ccccc3Sc3ccc(S(=O)(=O)N(C)C)cc32)CC1 | – | 12.6 µM (active)
50 | c1ccc(-c2nc(N3CCCCCC3)nc(-n3ccnc3)n2)cc1 | – | 0.708 µM (active)

Row | SMILES | activity, negative = inhibition | AC50
51 | CS(=O)(=O)Nc1cccc(-c2nc(N3CCNCC3)c3ccccc3n2)c1 | -27.7% (inactive) | –
52 | COc1ccc(-c2ccc(C(=S)N3CCN(C(C)=O)CC3)o2)cc1 | – | 25.1 µM (active)
53 | CC(=O)N(/N=C1\Sc2ccccc2C1=O)c1ccccc1 | -26.1% (inactive) | –
54 | Cc1ccc(/C=N/NC(=O)CSc2nc3ccccc3n2C)s1 | -26.5% [at 2.29 µM] (inactive) | –
55 | Cc1ccc2nc(SCC(=O)c3ccc4c(c3)OCO4)[nH]c2c1 | – | 2.24 µM (active)
56 | N#CCCn1nnc2ccccc21 | -10.8% (inactive) | –
57 | Cc1cnc(CNc2ncncc2-c2ccccc2CN(C)C)cn1 | – | 3.16 µM (active)
58 | O=C(c1ccco1)N1CCC2(CC1)CCN(c1ccccc1)CC2 | – | inactive
59 | CCOC(=O)C1CCCN(S(=O)(=O)c2ccccc2)C1 (configuration not stated) | -22.8% (inactive) | –
60 | OC(CNCc1ccc(F)cc1)(c1ccc(F)cc1)c1ccc(F)cc1 | – | 2 µM (active)
61 | Cn1c(=O)c2cc(S(=O)(=O)NCCC(=O)N3CC=C(c4ccccc4)CC3)ccc2n(C)c1=O | – | 10 µM (active)
62 | CN(C)S(=O)(=O)c1ccc(C(=O)Nc2ccc(CN3CCCC3)cc2)cc1 | 24.6% (inactive) | –
63 | Cc1cc(-c2cc(C)c(O)c(C(C)(C)C)c2)cc(C(C)(C)C)c1O | -12.3% [at 11.4 µM] (inactive) | –
64 | O=C(O)c1cc2c(o1)CCC/C2=N\O | -14.2% (inactive) | –
65 | CC(C)(C)NC(=O)C(=O)N/N=C/c1ccc(Br)cc1 | – | inactive
66 | COc1ccccc1CN1CC[C@@]2(CCCN(S(=O)(=O)c3ccccc3)C2)C1 | – | 10 µM (active)
67 | COc1cc(Cl)c(CC(=O)c2c[nH]c3ccccc23)cc1OC | – | 2.51 µM (active)
68 | O=C(O)c1ccc(S(=O)(=O)N=Nc2c(O)[nH]c3ccccc23)cc1 | 14.3% [at 11.4 µM] (inactive) | –
69 | C[C@@H]1NC(=O)C/C=C\[C@@H](C)[C@@H]2C=C[C@H](O)[C@@H](COC(=O)[C@H](C)NC(=O)C/C=C\[C@@H](C)[C@@H]3C=C[C@H](O)[C@@H](COC1=O)O3)O2 | 6.73% [at 11.4 µM] (inactive) | –
70 | Cc1ccc(N(Cc2ccccc2)Cc2ccccc2)cc1 | -22.6% [at 11.4 µM] (inactive) | –
71 | C/C(CCN1CCCCc2nc(C)c(C)cc21)=N\O[C@@H](C)c1cn([C@H](CO)Cc2ccccc2)nn1 | – | 3.98 µM (active) and 5.01 µM (active)
72 | OC(COc1ccc(OCC(O)CN2CCCCCC2)cc1)CN1CCCCCC1 (configuration not stated) | 3.14% (inactive) | –
73 | Cc1n[nH]c(C)c1S(=O)(=O)N1CCOCC1 | -6.35% (inactive) | –
74 | Cc1ccc(Oc2cc(N3CCOCC3)nc(-c3ccccc3)n2)cc1 | – | 14.1 µM (active)
75 | CCCC[C@@H]1C[C@H]1C(NC(=O)c1ccco1)c1ccc(Cl)cc1 (some centres not stated) | – | 7.94 µM (active)

Row | SMILES | activity, negative = inhibition | AC50
76 | Clc1ccccc1-c1nccc(-n2ccnc2)n1 | – | 1.26 µM (active)
77 | CCCCOc1ccccc1N | -7.64% (inactive) | –
78 | COc1ccc(-c2ccc3c(n2)CCCN3C[C@H](O)CN2CCCc3nc(-c4ccc(Br)cc4)ccc32)cc1 | -28.9% [at 11.4 µM] (inactive) | –
79 | O=C(NCCC1=CCCCC1)C1CCCN(c2nc3ccccc3o2)C1 (configuration not stated) | – | 12.6 µM (active)
80 | Cn1c(SCC(=O)Nc2ccccc2)nc(O)cc1=O | – | 3.55 µM (active)
81 | Cc1ccc2nc(SCC(=O)NCc3cccs3)c(C#N)cc2c1 | -9.74% [at 2.29 µM] (inactive) | –
82 | COc1ccccc1-c1ccc2ncnc(NCc3ccccc3)c2c1 | – | 12.6 µM (active)
83 | COC(=O)C/C=C\[C@@H](C)[C@@H](/C=N\O[C@@H](C)CN1CCCCc2nc(C)c(C)cc21)NS(=O)(=O)c1ccc(C)cc1 | – | 3.98 µM (active)
84 | CO/N=C(/CNC(=O)c1cccc(Cl)c1)c1ccc(Cl)cc1 | -6.99% [at 2.29 µM] (inactive) | –
85 | CC(C)NC(=O)C1CC(=O)N(c2ccc(F)c(Cl)c2)C1 (configuration not stated) | 5.88% [at 2.29 µM] (inactive) | –
86 | O=C(O)CNC(=O)[C@@H](CS)Cc1ccccc1 | 0.949% (inactive) | –
87 | Oc1c(CN2CCCCC2)cc(Br)c2cccnc12 | -21.6% (inactive) | –
88 | CC1CCCN(C/C=C/c2ccccc2[N+](=O)[O-])C1 (configuration not stated) | 0.0233% (inactive) | –
89 | COC(=O)Nc1ccc2[nH]cc(CCNC(C)=O)c2c1 | -24.7% (inactive) | –
90 | Nc1c(S(=O)(=O)c2ccccc2)c2nc3ccccc3nc2n1Cc1ccco1 | – | 3.98 µM (active)
91 | O=[N+]([O-])c1ccc2c(c1)S(=O)c1ccccc1-2 (configuration not stated) | -11.3% [at 11.4 µM] (inactive) | –
92 | O=[N+]([O-])c1cc(Cc2cc([N+](=O)[O-])c3cccnc3c2O)c(O)c2ncccc12 | -19.6% [at 11.4 µM] (inactive) | –
93 | CC(C)(C)c1ccc(OC(=O)Cn2c(C(F)(F)F)nc3ccccc32)cc1 | 23% (inactive) | –
94 | Cc1cc(C)nc(NC(=O)CCCC(=O)O)c1 | 1.45% (inactive) | –
95 | CCN(CC)c1ccc(/C=N/Nc2nc(C)cc(=O)[nH]2)cc1 | – | 14.1 µM (active)
96 | COC(=O)Cc1c(C)nc2nc(NCc3ccccc3OC)[nH]n2c1=O | -8.91% (inactive) | –
97 | COc1ccc2[nH]cc(CCNc3nc(-c4ccc(N(C)C)cc4)nc4ccccc34)c2c1 | – | 2.51 µM (active)
